Publication PMC9838217, “Structure of SALL4 zinc finger domain reveals link between AT-rich DNA binding and Okihiro syndrome”
Numbering of substitutions follows the chain as printed.

These sequences were tested against T1, SALL4 ZFC4 WT (HT-SELEX) (Mus musculus, UniProt Q8BX22 870-940) (assay: HT-SELEX; high values mean tight binding). Conditions: protein: recombinant; vector His6-GST; dsDNA, one strand shown.
T1 sequence: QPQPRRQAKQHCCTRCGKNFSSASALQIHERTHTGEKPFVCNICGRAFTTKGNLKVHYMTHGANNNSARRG
How it was run: (§1)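 Each canonical k-mer's binding signal is its read fraction expressed as fold change over the initial random library. Reads came from MiSeq sequencing, scanned for 6-mers, after up to 6 triplicate cycles in which purified recombinant mouse SALL4 zinc finger cluster 4 (residues 870–940, 1 µg) bound library DNA (1.5 µg first cycle, 200 ng later) in 100 µl of 10 mM Tris–HCl pH 7.5, 50 mM NaCl, poly(dI-dC), DTT for 10 min at room temperature. Complexes were then Ni2+ bead-captured, washed, PCR-amplified and reselected.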

In order of rising binding signal:
1. GCATTA  1.15 ± 0.025 fold-change vs cycle 0
2. ACGAAT  1.18 ± 0.0691 fold-change vs cycle 0
3. TCGTAA  1.21 ± 0.0956 fold-change vs cycle 0
4. CAATAG  1.21 ± 0.0269 fold-change vs cycle 0
5. ATACGA  1.26 ± 0.0299 fold-change vs cycle 0
6. GGTATA  1.3 ± 0.0598 fold-change vs cycle 0
7. GTGTTA  1.31 ± 0.0667 fold-change vs cycle 0
8. ACTATG  1.34 ± 0.073 fold-change vs cycle 0
9. GAACTA  1.37 ± 0.088 fold-change vs cycle 0
10. GGAATA  1.41 ± 0.0746 fold-change vs cycle 0
11. ATTCTC  1.41 ± 0.062 fold-change vs cycle 0
12. ACCATA  1.42 ± 0.0615 fold-change vs cycle 0
13. GAAGTA  1.43 ± 0.0516 fold-change vs cycle 0
14. ATGATG  1.43 ± 0.0727 fold-change vs cycle 0
15. CTCTTA  1.46 ± 0.0534 fold-change vs cycle 0
16. AGAATA  2.17 ± 0.0586 fold-change vs cycle 0

These sequences were tested against T2, SALL4 ZFC4 R900W (HT-SELEX) (Mus musculus, UniProt Q8BX22 870-940, R900W) (assay: HT-SELEX; high values mean tight binding). Conditions: protein: recombinant; vector His6-GST; dsDNA, one strand shown.
T2 sequence: T1 sequence with R31W
How it was run: as §1

In order of rising binding signal:
1. ATCCTG  1.02 ± 0.0483 fold-change vs cycle 0
2. ATGGAG  1.04 ± 0.0611 fold-change vs cycle 0
3. GAGAGA  1.06 ± 0.0438 fold-change vs cycle 0
4. GCTTTA  1.09 ± 0.0574 fold-change vs cycle 0
5. AATACG  1.11 ± 0.0569 fold-change vs cycle 0
6. ACGAAA  1.12 ± 0.0308 fold-change vs cycle 0
7. AAATGG  1.16 ± 0.0862 fold-change vs cycle 0
8. CAAATG  1.17 ± 0.0524 fold-change vs cycle 0
9. ATGCAA  1.18 ± 0.0732 fold-change vs cycle 0
10. ATTGTG  1.18 ± 0.0444 fold-change vs cycle 0
11. CTCAAA  1.2 ± 0.0701 fold-change vs cycle 0
12. ATAGCA  1.21 ± 0.0922 fold-change vs cycle 0
13. ACAAAC  1.23 ± 0.0488 fold-change vs cycle 0
14. CCAATA  1.24 ± 0.0246 fold-change vs cycle 0
15. ACCAAT  1.33 ± 0.0357 fold-change vs cycle 0
16. ATACCA  1.39 ± 0.0221 fold-change vs cycle 0
17. AAAACT  1.7 ± 0.107 fold-change vs cycle 0
